Consider four compounds from PubChem BioAssay (EPA / NIEHS).

Molecules are shown by their SMILES. Active and inactive are the calls of the source. The calls were made as follows: active = hit-call score of the fitted dose curve at least 0.9, where 1 is the maximum; inactive = score below 0.9.

What all share (settings): mRNA level, 48 h; actives raise or lower the signal
Read-out in assay [1]: Cytochrome P450 7A1 (Homo sapiens) (UniProt P22680)
As to the kind of experiment: LTEA_HepaRG_CYP7A1: Life Technologies and Expression Analysis (LTEA) Assay for Cytochrome P450 7A1 (CYP7A1) using HepaRG (AID 2283496). The essentials:
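HepaRG cells plated 48 h, then switched to serum-free induction medium and exposed in duplicate for 48 h to 8-point half-log series from 100 uM in 0.5% DMSO. CYP7A1 mRNA by qRT-PCR (TaqMan), normalized to ACTB/GAPDH/POLR2A; bidirectional fit versus DMSO.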

Read-out in assay [2]: Glutathione S-Transferase (GSTA2), GSTA2 (gene 2939)
Nature of the assay: LTEA_HepaRG_GSTA2: Life Technologies and Expression Analysis (LTEA) Assay for Glutathione S-Transferase (GSTA2) using HepaRG (AID 2283497). The essentials:
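Human HepaRG cells, plated 48 h, then exposed in serum-free induction medium for 48 h to eight half-log concentrations up to 100 uM in 0.5% DMSO, duplicate. GSTA2 mRNA by qRT-PCR, normalized to ACTB/GAPDH/POLR2A; bidirectional fit versus DMSO.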

Read-out in assay [3]: growth arrest and DNA damage 45 (GADD45G), GADD45G (gene 10912)
As to the kind of experiment: LTEA_HepaRG_GADD45G: Life Technologies and Expression Analysis (LTEA) Assay for growth arrest and DNA damage 45 (GADD45G) using HepaRG (AID 2283499). The essentials: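 Differentiated human HepaRG cells in serum-free induction medium were exposed for 48 h to 8 half-log concentrations up to 100 uM in 0.5% DMSO, in duplicate. GADD45G mRNA was measured by TaqMan qRT-PCR, normalised to ACTB, GAPDH and POLR2A, and fitted bidirectionally against DMSO.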

Read-out in assay [4]: Glutamate-cysteine ligase regulatory (GCLM), GCLM (gene 2730)
As to the kind of experiment: LTEA_HepaRG_GCLM: Life Technologies and Expression Analysis (LTEA) Assay for Glutamate-cysteine ligase regulatory (GCLM) using HepaRG (AID 2283500). In outline:
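Differentiated HepaRG cells exposed 48 h in serum-free induction medium to eight half-log concentrations up to 100 uM (0.5% DMSO). GCLM mRNA by TaqMan qRT-PCR, normalized to ACTB, GAPDH and POLR2A; bidirectional fit versus DMSO.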

Read-out in assay [5]: Glutathione S-transferase M3 (GSTM3), GSTM3 (gene 2947)
Nature of the assay: LTEA_HepaRG_GSTM3: Life Technologies and Expression Analysis (LTEA) Assay for Glutathione S-transferase M3 (GSTM3) using HepaRG (AID 2283501). The essentials:
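Differentiated HepaRG cells in serum-free induction medium were exposed in duplicate for 48 h to 8 half-log concentrations up to 100 uM in 0.5% DMSO. GSTM3 mRNA was measured by TaqMan qRT-PCR, normalized to ACTB/GAPDH/POLR2A, and fitted bidirectionally versus DMSO.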

Read-out in assay [6]: Heat shock 70 kDa protein 1 (HSPA1A), gene 3303
Nature of the assay: LTEA_HepaRG_HSPA1A: Life Technologies and Expression Analysis (LTEA) Assay for Heat shock 70 kDa protein 1 (HSPA1A) using HepaRG (AID 2283502). In outline:
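Human HepaRG cells in serum-free induction medium were exposed in duplicate for 48 h to 8 half-log concentrations, highest 100 uM, in 0.5% DMSO. HSPA1A mRNA read by TaqMan qRT-PCR, normalized to ACTB, GAPDH, POLR2A, fitted bidirectionally against DMSO.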

Read-out in assay [7]: Hypoxia-inducible factor 1-alpha (Homo sapiens) (UniProt Q16665)
Nature of the assay: LTEA_HepaRG_HIF1A: Life Technologies and Expression Analysis (LTEA) Assay for Hypoxia-inducible factor 1 (HIF1A) Trancription factor using HepaRG (AID 2283503). In outline: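 Differentiated HepaRG cells in serum-free induction medium exposed 48 h, in duplicate, to 8-point half-log series from 100 uM in 0.5% DMSO. HIF1A mRNA measured by TaqMan qRT-PCR, normalized to ACTB/GAPDH/POLR2A, fitted bidirectionally versus DMSO.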

Read-out in assay [8]: 3-Hydroxy-3-Methylglutaryl-CoA Synthase 2 (HMGCS2), HMGCS2 (gene 3158)
Nature of the assay: LTEA_HepaRG_HMGCS2: Life Technologies and Expression Analysis (LTEA) Assay for 3-Hydroxy-3-Methylglutaryl-CoA Synthase 2 (HMGCS2) using HepaRG (AID 2283504). The essentials:
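Differentiated human HepaRG cells were exposed in duplicate for 48 h in serum-free induction medium to eight concentrations (top 100 uM, half-log steps, 0.5% DMSO). HMGCS2 mRNA was quantified by TaqMan qRT-PCR, normalised to ACTB, GAPDH and POLR2A, then fitted bidirectionally against DMSO.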

Read-out in a further assay: HGF (gene 3082)
Nature of the assay: LTEA_HepaRG_HGF: Life Technologies and Expression Analysis (LTEA) Assay for Hepatocyte Growth Facto (HGF) using HepaRG (AID 2283505). The essentials: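 Differentiated human HepaRG cells in serum-free induction medium were exposed in duplicate for 48 h to eight concentrations (top 100 uM, half-log steps, 0.5% DMSO). HGF mRNA was quantified by qRT-PCR, normalized to ACTB, GAPDH and POLR2A.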

Read-out in assay [9]: Insulin Like Growth Factor 1 (IGF1), IGF1 (gene 3479)
Nature of the assay: LTEA_HepaRG_IGF1: Life Technologies and Expression Analysis (LTEA) Assay for Insulin Like Growth Factor 1 (IGF1) using HepaRG (AID 2283506). In outline:
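Differentiated HepaRG cells in serum-free induction medium, exposed 48 h in duplicate to 8 half-log concentrations up to 100 uM in 0.5% DMSO. IGF1 mRNA by Fluidigm qRT-PCR, normalised to ACTB, GAPDH and POLR2A.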

Read-out in assay [10]: Intercellular Adhesion Molecule 1 (ICAM1), ICAM1 (gene 3383)
Nature of the assay: LTEA_HepaRG_ICAM1: Life Technologies and Expression Analysis (LTEA) Assay for Intercellular Adhesion Molecule 1 (ICAM1) using HepaRG (AID 2283507). In outline: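 Differentiated HepaRG cells in serum-free induction medium were exposed in duplicate for 48 h to eight half-log concentrations up to 100 uM in 0.5% DMSO. Transcript levels were measured by qRT-PCR normalized to ACTB, GAPDH and POLR2A; bidirectional fits relative to DMSO.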

Read-out in assay [11]: Insulin-like growth factor-binding protein 1 (IGFBP1), IGFBP1 (gene 3484)
Nature of the assay: LTEA_HepaRG_IGFBP1: Life Technologies and Expression Analysis (LTEA) Assay for Insulin-like growth factor-binding protein 1 (IGFBP1) using HepaRG (AID 2283508). The essentials:
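Differentiated human HepaRG cells in serum-free induction medium were exposed in duplicate for 48 h to eight concentrations, top 100 uM with half-log dilutions, in 0.5% DMSO. Transcript levels came from qRT-PCR normalised to ACTB, GAPDH and POLR2A, fitted bidirectionally against DMSO.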

Read-out in assay [12]: Interleukin 6 (IL6), IL6 (gene 3569)
Nature of the assay: LTEA_HepaRG_IL6: Life Technologies and Expression Analysis (LTEA) Assay for Interleukin 6 (IL6) using HepaRG (AID 2283509). In outline:
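Differentiated human HepaRG cells, plated 48 h then switched to serum-free induction medium, were exposed in duplicate for 48 h to eight half-log concentrations up to 100 uM in 0.5% DMSO. IL6 mRNA measured by qRT-PCR, normalized to ACTB/GAPDH/POLR2A.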

Read-out in assay [13]: Interleukin 6 Receptor (IL6R), IL6R (gene 3570)
As to the kind of experiment: LTEA_HepaRG_IL6R: Life Technologies and Expression Analysis (LTEA) Assay for Interleukin 6 Receptor (IL6R) using HepaRG (AID 2283510).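 As to AC50: TaqMan qRT-PCR signal normalized to ACTB GAPDH and POLR2A housekeeping genes.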 The essentials: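 Differentiated HepaRG cells, plated 48 h, then exposed in duplicate for 48 h in serum-free induction medium to 8 half-log concentrations (top 100 uM, 0.5% DMSO). IL6R mRNA measured by TaqMan qRT-PCR, normalized to ACTB/GAPDH/POLR2A; bidirectional fit vs DMSO.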

Read-out in assay [14]: Potassium channel subfamily K member 1 (KCNK1), KCNK1 (gene 3775)
As to the kind of experiment: LTEA_HepaRG_KCNK1: Life Technologies and Expression Analysis (LTEA) Assay for Potassium channel subfamily K member 1 (KCNK1) using HepaRG (AID 2283511). The essentials: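 Differentiated human HepaRG cells in serum-free induction medium were exposed in duplicate for 48 h to 8 half-log concentrations up to 100 uM in 0.5% DMSO. KCNK1 mRNA was measured by TaqMan qRT-PCR, normalized to ACTB, GAPDH and POLR2A, and fitted bidirectionally versus DMSO.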

Read-out in assay [15]: Keratin 19 (KRT19), KRT19 (gene 3880)
As to the kind of experiment: LTEA_HepaRG_KRT19: Life Technologies and Expression Analysis (LTEA) Assay for Keratin 19 (KRT19) using HepaRG (AID 2283512). The essentials:
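Differentiated human HepaRG cells, plated 48 h, were exposed in duplicate for 48 h in serum-free induction medium to eight half-log concentrations up to 100 uM in 0.5% DMSO. KRT19 mRNA was quantified by qRT-PCR, normalized to ACTB, GAPDH and POLR2A, and fitted bidirectionally versus DMSO.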

Read-out in assay [16]: JUN Transcription Factor, JUN (gene 3725)
As to the kind of experiment: LTEA_HepaRG_JUN: Life Technologies and Expression Analysis (LTEA) Assay for JUN Transcription Factor using HepaRG (AID 2283513). In outline:
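HepaRG cells, 48 h post-plating, exposed 48 h in serum-free induction medium to 8-point half-log series (top 100 uM, 0.5% DMSO), duplicate; mRNA by qRT-PCR (TaqMan, Fluidigm), normalized to ACTB/GAPDH/POLR2A; bidirectional fit vs DMSO.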

Read-out in assay [17]: Lipase C (LIPC), LIPC (gene 3990)
Nature of the assay: LTEA_HepaRG_LIPC: Life Technologies and Expression Analysis (LTEA) Assay for Lipase C (LIPC) using HepaRG (AID 2283514). The essentials:
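Differentiated human HepaRG cells in serum-free induction medium were exposed in duplicate for 48 h to eight concentrations (top 100 uM, half-log steps, 0.5% DMSO). LIPC mRNA was quantified by TaqMan qRT-PCR, normalized to ACTB, GAPDH and POLR2A, with bidirectional fitting versus DMSO.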

Read-out in assay [18]: Lipoprotein lipase (LPL), LPL (gene 4023)
As to the kind of experiment: LTEA_HepaRG_LPL: Life Technologies and Expression Analysis (LTEA) Assay for Lipoprotein lipase (LPL) using HepaRG (AID 2283515). The essentials:
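Differentiated human HepaRG cells in serum-free induction medium were exposed in duplicate for 48 h to eight half-log concentrations (top 100 uM) in 0.5% DMSO. LPL mRNA was quantified by TaqMan qRT-PCR, normalized to ACTB, GAPDH and POLR2A.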

Read-out in assay [19]: Glutamate-cysteine ligase catalytic (GCLC), GCLC (gene 2729)
As to the kind of experiment: LTEA_HepaRG_GCLC: Life Technologies and Expression Analysis (LTEA) Assay for Glutamate-cysteine ligase catalytic (GCLC) using HepaRG (AID 2283498). The essentials:
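Differentiated human HepaRG cells, plated 48 h then switched to serum-free induction medium, were exposed in duplicate for 48 h to 8 half-log concentrations topping at 100 uM in 0.5% DMSO. GCLC mRNA was quantified by qRT-PCR against ACTB, GAPDH and POLR2A.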

Hypoxia-inducible factor 1-alpha (Homo sapiens), sequence (Q16665 whole entry, looked up): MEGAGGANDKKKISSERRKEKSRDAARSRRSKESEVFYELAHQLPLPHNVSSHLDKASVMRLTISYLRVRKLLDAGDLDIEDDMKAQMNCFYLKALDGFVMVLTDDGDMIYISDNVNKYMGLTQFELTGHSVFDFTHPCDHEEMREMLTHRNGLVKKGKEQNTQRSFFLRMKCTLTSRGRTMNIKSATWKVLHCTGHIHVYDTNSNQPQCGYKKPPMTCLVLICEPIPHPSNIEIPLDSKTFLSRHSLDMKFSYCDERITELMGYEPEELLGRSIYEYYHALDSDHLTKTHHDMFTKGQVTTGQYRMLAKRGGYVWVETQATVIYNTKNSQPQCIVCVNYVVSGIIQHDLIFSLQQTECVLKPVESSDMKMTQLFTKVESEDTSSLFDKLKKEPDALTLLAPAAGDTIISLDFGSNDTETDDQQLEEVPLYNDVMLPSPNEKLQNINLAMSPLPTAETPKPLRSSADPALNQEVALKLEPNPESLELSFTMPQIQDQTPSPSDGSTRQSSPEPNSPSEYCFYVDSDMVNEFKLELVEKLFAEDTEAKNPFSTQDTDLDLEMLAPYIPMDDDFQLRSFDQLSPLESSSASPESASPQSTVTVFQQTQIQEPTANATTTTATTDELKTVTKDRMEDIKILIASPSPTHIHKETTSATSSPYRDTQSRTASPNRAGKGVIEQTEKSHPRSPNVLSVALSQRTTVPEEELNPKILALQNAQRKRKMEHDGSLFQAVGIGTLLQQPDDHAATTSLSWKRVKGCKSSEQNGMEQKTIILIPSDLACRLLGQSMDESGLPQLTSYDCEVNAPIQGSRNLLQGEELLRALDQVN

Turning to `COc1cccc(C(=O)NN(C(=O)c2cc(C)cc(C)c2)C(C)(C)C)c1C`, the values for the AC50 in [1] and in assay [9] were 2.88 µM (active) and 74.6 µM (active), respectively. The call in [2], in [3], in assay [4], in assay [5], in assay [6] and in assay [7] was inactive. The result (in assay [8]; in the assay with HGF (gene 3082); in assay [10]; in [11]; in assay [12]; in [13]) was inactive. Further, the call in assay [14], in assay [15], in assay [16], in assay [17] and in assay [18] was inactive.

Take `C#CC(C)(C)NC(=O)c1cc(Cl)cc(Cl)c1`: the compound was called inactive in assay [1], in assay [2], in assay [19], in assay [3], in [4] and in assay [6]. Moreover, the call (in [7]; in [8]; in the assay with HGF (gene 3082); in assay [10]; in assay [11]; in [12]) was inactive. Also, the compound was called inactive in assay [14], in assay [16] and in assay [18]. Further, the AC50 was 14.8 µM (active) in assay [9] and 11.8 µM (active) in assay [15].

As to `CSC1=N[C@@](C)(c2ccccc2)C(=O)N1Nc1ccccc1`, the AC50 in assay [1] is 38 µM (active); in [2] it was 33.9 µM (active); in assay [3] it was 13.5 µM (active); in assay [4], 25 µM (active); in [5] it was 76.6 µM (active); in assay [7] it was 77.1 µM (active). Moreover, the AC50 in assay [8] was 35.3 µM (active); in assay [9] it was 27.6 µM (active); in assay [10], 34 µM (active); in assay [11] it was 31.6 µM (active); in assay [12] it was 33.3 µM (active); in assay [13] it was 16.5 µM (active). In addition, the figures for the AC50 in [15], in assay [17] and in [18] were 18.7 µM (active), 31.4 µM (active) and 26.9 µM (active), respectively. For the same compound, the compound was classed as inactive (in assay [6]; with HGF (gene 3082); in assay [14]; in assay [16]).

Take `CCOP(=O)(OCC)Oc1cc(C)nc(C(C)C)n1`: the outcome in [1], in assay [2], in [19], in assay [3], in [4] and in assay [6] was inactive. The result (in [7]; in assay [8]; in the assay with HGF (gene 3082); in assay [9]; in assay [10]; in assay [11]) was inactive. For the same compound, the compound was called inactive in assay [12], in assay [13], in [14], in [15], in assay [16] and in assay [18].
